Several values for one entry are separate records, joined by “and”; a condition that tells them apart may be missing. Equal values may be shown once. Hit rate of the full screen: of about 110,000 compounds, about 730 (0.66%) were called active. Cut-off read from the data, not from the text of the source: active = inhibition above about 50%; inconclusive = no clear call, values can overlap the other calls; inactive = below that. For the sample, actives were picked, then their nearest neighbours and some compounds at random. Some compounds were tested as several samples or in several runs, with calls that do not always agree.
These compounds were tested against Tyrosine-protein phosphatase non-receptor type 7 (Homo sapiens) (UniProt P35236) (assay: inhibitors of human HePTP phosphatase, primary screen, biochemical, absorbance, leukemia target (AID 521;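 note: plate controls were vehicle for no effect and reference inhibitor for full effect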)). Details: recombinant HePTP phosphatase activity, OD absorbance; at 20 µM; stronger effect = higher value.
Tyrosine-protein phosphatase non-receptor type 7 (Homo sapiens), sequence (P35236 whole entry, looked up): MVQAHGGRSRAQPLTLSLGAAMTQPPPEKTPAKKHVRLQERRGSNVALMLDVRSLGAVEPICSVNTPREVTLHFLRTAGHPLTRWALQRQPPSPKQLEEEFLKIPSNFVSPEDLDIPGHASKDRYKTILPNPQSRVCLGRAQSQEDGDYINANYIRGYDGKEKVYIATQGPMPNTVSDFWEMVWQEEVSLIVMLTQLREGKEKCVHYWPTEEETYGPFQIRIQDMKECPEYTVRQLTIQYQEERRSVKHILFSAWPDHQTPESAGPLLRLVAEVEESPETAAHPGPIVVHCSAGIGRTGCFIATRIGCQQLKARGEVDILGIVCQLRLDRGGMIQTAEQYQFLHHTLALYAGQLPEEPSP

| SMILES | inhibition |
| --- | --- |
| N#Cc1c(N)nc2cc(N)ccc2c1-c1ccc(O)cc1 | 104% (active) |
| COc1ccccc1C1SCCN1S(=O)(=O)c1ccc(-c2ccccc2)cc1 (stereo unspecified) | 7.9% (inactive) |
| Cc1cccc(N(CC(O)CN(C)C)S(=O)(=O)c2ccccc2)c1 (stereo unspecified) | -7.9% (inactive) |
| CCCOC(=O)Nc1sc2c(c1C(=O)OCC)CCC2 | -6.2% (inactive) |
| O=C(N=Nc1c(O)[nH]c2ccc(F)cc12)c1ccccc1O | -14.6% (inactive) |
| CCC(=O)Nc1sc(C(=O)N2CCCCC2)c(C)c1C#N | 7.4% (inactive) |
| CCOc1ccc(NC(=O)Nc2cc(C)on2)cc1 | -4.8% (inactive) |
| COc1ccc([N+](=O)[O-])cc1-c1ccc(/C=C(\C#N)c2nc3ccc(C)cc3[nH]2)o1 | 103% (active) |
| O=C(NC(=O)C(Cl)(Cl)Cl)Nc1ccc(Cl)c(Cl)c1 | 3.7% (inactive) |
| Nc1nc2nonc2nc1Nc1ccccc1 | 0.4% (inactive) |
| COc1cc(/C=C2/SC(=S)N(C)C2=O)cc([N+](=O)[O-])c1O | 6.6% (inactive) |
| COc1ccc(-c2nc3ccccc3c(C(=O)Nc3ccc(C(C)=O)cc3)c2C)cc1 | -9.2% (inactive) |
| CC1=NN(c2ccc(S(N)(=O)=O)cc2)C(=O)/C1=C\c1ccc(-c2ccc(Cl)c(C(=O)O)c2)o1 | 9.9% (inactive) |
| COc1cccc(C(=O)N2N=C(c3ccc(F)cc3)CC2(O)C(F)(F)F)c1 (stereo unspecified) | 4.2% (inactive) |
| CCOc1ccccc1NC(=O)c1c(NC(=O)c2ccco2)sc2c1CCC(C)C2 (stereo unspecified) | 4.6% (inactive) |
| Cc1oc2ccccc2c1/C=N/n1cnc2sc3c(c2c1=O)CCCC3 | -2.6% (inactive) |
| C/C(=C\C(=O)c1ccc(Br)cc1)Nc1ccccc1O | -2% (inactive) |
| Cc1ccc(C(=O)Nc2ccccc2C(=O)NC2CCCCCC2)cc1 | 2.4% (inactive) |
| CCOc1ccccc1C(=O)NCc1ccco1 | 103% (active) and 14.1% (inactive) |
| Cc1cc(C)c2oc(-c3ccc(NC(=O)c4cc5ccccc5o4)cc3O)nc2c1 | -0.1% (inactive) |
| COC(=O)c1c(-c2ccc(Br)cc2)csc1NC(=O)CCCC(=O)O | 8.8% (inactive) |

| SMILES | inhibition |
| --- | --- |
| COC(=O)c1sc(NC(=O)C2CCCCC2)c(C#N)c1C | 103% (active) |
| CCOc1cc(/C=N/NC(=O)CC2C(=O)NN=C2C)ccc1O (stereo unspecified) | -5.5% (inactive) |
| COc1ccc(NCN2C(=O)CSC2=O)cc1Cl | 5.1% (inactive) |
| COCCCNC(=O)COc1cc(C)c(Cl)c(C)c1 | 5.1% (inactive) |
| COc1ccc2ccccc2c1/C=N/NC(=O)c1cc(C)[nH]n1 | 0.2% (inactive) |
| O=C1NC(=O)N(c2cccc(Br)c2)C(=O)/C1=C/c1cccc([N+](=O)[O-])c1 | 9.5% (inactive) |
| COc1cc(/C=C2\C(=O)NC(=S)N(c3cccc(Br)c3)C2=O)c([N+](=O)[O-])cc1OC | 102% (active) |
| O=C(Cc1c(O)c2ccccc2[nH]c1=O)NCc1ccc(Cl)cc1 | -5.2% (inactive) |
| O=C(NCC1CCCO1)c1cc(-c2ccccc2)nc2ccccc12 (stereo unspecified) | -0.5% (inactive) |
| CCOc1ccccc1C(=O)Nc1ccc(Cl)cc1[N+](=O)[O-] | -5.6% (inactive) |
| CCCC(NC(=O)c1ccccc1)C(=O)OCC(=O)Nc1sc2c(c1C(=O)OCC)CCCC2 (stereo unspecified) | 1.3% (inactive) |
| Cc1cc(C)cc(NC(=O)CN2C(=O)c3ccccc3C2=O)c1 | 4.6% (inactive) |
| COc1ccc(C(=O)ON=C2c3ccccc3-c3ccccc32)cc1OC | 62.3% (active) |
| CN(C)c1ccc(/C=C2\SC(=S)N(c3cccc(C(=O)O)c3)C2=O)cc1 | 104% (active) |
| N#CC1=C(N)n2c(s/c(=C\c3ccc4c(c3)OCO4)c2=O)=C(C#N)C1c1ccc2c(c1)OCO2 (stereo unspecified) | 86.3% (active) |
| NC(=S)N/N=C(/Cc1ccccc1)c1ccc(-c2ccccc2)cc1 | 6.5% (inactive) |
| CC1(C)c2ccccc2N(CCO)C12C=Cc1cc([N+](=O)[O-])ccc1O2 (stereo unspecified) | 0.7% (inactive) |
| Cc1ccc(-c2ccc(/C=C3\Sc4ccccc4C3=O)o2)c([N+](=O)[O-])c1 | -1.6% (inactive) |
| Cc1ccc(-c2csc(NC(=O)c3ccc(Cl)cc3)n2)cc1 | 7% (inactive) |
| O=C(c1ccc2c(c1)OCO2)N1CCNc2ccccc2C1 | 7.3% (inactive) |
| COC(=O)c1ccccc1NC(=O)c1cncc(Br)c1 | 5.5% (inactive) and 4.4% (inactive) |

| SMILES | inhibition |
| --- | --- |
| O=C(NC(=S)Nc1ccc(-c2nc3cc(Cl)ccc3o2)cc1)c1ccco1 | 4.7% (inactive) |
| CC(C)c1ccc(C=NCCCO)cc1 | -12.6% (inactive) |
| CCc1ccc(N2C(=O)NC(=O)/C(=C\c3cc(Cl)c(O)c(Cl)c3)C2=O)cc1 | 2.7% (inactive) |
| COc1ccc(-c2nnc(SCC(=O)NN)n2-c2ccccc2)cc1 | -0.1% (inactive) |
| CCCCOc1c([N+](=O)[O-])cc([N+](=O)[O-])c2nsnc12 | 10.8% (inactive) |
| N#Cc1c2c(c(N3CCN(CCO)CC3)n3c1nc1ccccc13)CCCC2 | 4.3% (inactive) |
| Cc1cc(NCCN2CCCCCC2)n2c(nc3ccccc32)c1C#N | -9.3% (inactive) |
| CCCCOC(=O)Nc1nnc(-c2ccco2)s1 | -8.6% (inactive) |
| CSc1ccc(-c2c(C#N)c(N)nc3c2c(C)nn3-c2ccccc2)cc1 | 2.8% (inactive) |
| CCOC(=O)c1cnn(-c2ccccc2)c1NC(=O)c1ccc([N+](=O)[O-])cc1 | 1.7% (inactive) |
| Cc1cccc(N2C(=O)S/C(=C/c3ccc(N(C)C)cc3)C2=O)c1 | -1.4% (inactive) |
| COc1ccc(/C=N/n2cnc3sc4c(c3c2=O)CCCC4)cc1OC | 1.7% (inactive) |
| O=C(O)CCCN1C(=O)/C(=C/c2ccccc2)SC1=S | 8.8% (inactive) |
| CCOC(=O)c1c(NC(=O)C2CC2c2ccccc2)sc2c1CCC2 (stereo unspecified) | 77.8% (active) |
| CC(C)(C)c1ccc(OCC(=O)Nc2cccc(NC(=O)c3ccccc3)c2)cc1 | -1.7% (inactive) |
| O=C(Nc1cccc(NC(=O)c2ccc(Cl)cc2Cl)c1)c1ccc(-c2ccc([N+](=O)[O-])cc2)o1 | 5.5% (inactive) |
| O=C(Nc1ccc(I)cc1)c1ccc2nccnc2c1 | 8.3% (inactive) |
| CCOc1cccc(-c2cc(C(=O)N3CCCCCC3)c3ccccc3n2)c1 | -11.5% (inactive) |
| O=C(Nc1cccc([N+](=O)[O-])c1)c1ccc2c(c1)C(=O)N(N1C(=O)c3ccccc3C1=O)C2=O | -5.9% (inactive) |
